Most compounds without a hit are left out; they make up all but 21% or so of the library.
RORg inh: inhibitors of mouse ROR gamma transcriptional activity | P51450 | Drosophila S2 Gal4-RORgamma UAS-luciferase reporter, 20 h | Potency, µM (titrated, usually from 53.6 µM), for inactives: at the top dose activity change, negative = inhibition, most hits filed as inhibitors | 310,000 compounds, 5.4% hits; note: potency is the fitted concentration of half-maximal effect; nearly all actives have a fitted effect of over 60% in size
Target sequence (P51450 whole entry, looked up, the tested form may be a part): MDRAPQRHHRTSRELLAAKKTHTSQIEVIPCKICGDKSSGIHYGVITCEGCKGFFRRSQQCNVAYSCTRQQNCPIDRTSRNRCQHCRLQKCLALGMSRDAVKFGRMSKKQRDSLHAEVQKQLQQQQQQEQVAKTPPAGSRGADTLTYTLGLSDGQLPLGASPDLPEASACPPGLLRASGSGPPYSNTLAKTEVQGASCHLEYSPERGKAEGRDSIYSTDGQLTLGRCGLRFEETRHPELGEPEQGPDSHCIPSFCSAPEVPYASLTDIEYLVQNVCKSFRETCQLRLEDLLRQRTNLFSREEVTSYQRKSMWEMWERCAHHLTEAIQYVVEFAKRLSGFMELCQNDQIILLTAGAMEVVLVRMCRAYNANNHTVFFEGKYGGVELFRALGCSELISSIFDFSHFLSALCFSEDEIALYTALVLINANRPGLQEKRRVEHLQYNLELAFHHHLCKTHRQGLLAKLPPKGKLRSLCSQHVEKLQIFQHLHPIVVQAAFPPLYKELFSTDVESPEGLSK
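Luciferase reporter read in Schneider cells carrying Gal4-RORγ (mouse) and UAS-Photinus luciferase; cells given compound 1 h before 700 uM copper sulfate induction, then incubated 20 h at ambient temperature.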
Gal4-VP16 FLuc: Gal4-VP16 reporter inhibition counter-screen; Drosophila S2 Gal4-VP16 UAS-luciferase, luminescence, 20 h; Potency, µM (highest dose often 53.6 µM), inactives show top-dose activity, negative = inhibition, usual class: inhibitors; 310,000 compounds, 3.5% hits;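 note: Gal4-VP16 expression switched on by copper sulfate through the metallothionein promoter; potency is the fitted concentration of half-maximal effect; nearly all actives have a fitted effect of over 50% in size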
DT40 TDP1 CPT: growth inhibition of DT40 Tdp1-/-;hTDP1 cells with camptothecin (screen for TDP1 inhibitors); chicken DT40 Tdp1-/-;hTDP1 cells + 20 nM CPT, ATP luminescence, 48 h; AID 686979; Potency, µM (top dose mostly 46.2 µM), for inactives: at the top dose activity change, negative = growth inhibition, hits mostly inhibitors; 420,000 compounds, 12% hits; note: potency is the fitted concentration of half-maximal effect; nearly all actives have a fitted effect of over 55% in size
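Chicken DT40 Tdp1-/- cells stably complemented with human TDP1 were seeded at 400 cells/well in medium containing 20 nM camptothecin, exposed to pin-transferred compounds, and grown at 37 °C for at least 48 hr. Viability was read as ATP luminescence.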
ELG1 repair inh: inhibitors of ELG1-dependent DNA repair in HEK293T cells; HEK293T ELG1-luciferase reporter, luminescence, 16 h; DNA damage induced by 5-fluorouridine; Potency, µM (titrated, usually from 46.1 µM), without a hit: top-dose activity change, negative = inhibition, usual class: inhibitors; 330,000 compounds, 2.3% hits; note: potency is the fitted concentration of half-maximal effect; nearly all actives have a fitted effect of over 55% in size
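Step one: seed 2,000 cells per well. Step two: pin-transfer compound or DMSO alongside 5-fluorouridine. Step three: incubate 16 hr, 37 °C, 5% CO2. Step four: add ONE-Glo, wait 30 min, read luminescence.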
IL1B secr inh: blocks inflammasome-driven IL-1 beta release | activity change, % at 57.5 µM | 360,000 compounds, 4.7% hits | THP-1 LPS/ATP IL-1B secretion, AlphaLISA, 16 h; stronger effect = lower value; in the data active = activity change below about -50%; inconclusive = mostly about -30% to -49%
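THP-1 cells pretreated 1 hr with compounds (up to 57.5 uM final), then stimulated with LPS (250 ng/mL final) plus ATP (1.25 mM final); secreted IL-1B measured by AlphaLISA after 16 hr, decreased signal indicating inhibition.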
TDP1 cell noCPT: qHTS for Inhibitors of human tyrosyl-DNA phosphodiesterase 1 (TDP1): qHTS in cells in absence of CPT | DT40 Tdp1-/- hTDP1 cells, no CPT, ATP luminescence, 48 h | 420,000 compounds, 15% hits | AID 686978, 2013 | Potency, µM (titrated, usually from 46.2 µM), without a hit: at the highest dose activity change, negative = growth inhibition, most hits filed as inhibitors; note: potency is the fitted concentration of half-maximal effect; nearly all actives have a fitted effect of over 55% in size
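A cellular qHTS used chicken DT40 cells lacking endogenous Tdp1 but carrying stably transfected human TDP1. Compounds were applied without camptothecin, and cell growth kinetics were judged by ATP-dependent luminescence after ≥48 hr.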
* = called active by the depositor; u = inconclusive; x = no result shown; [ ] = dose if it differs, or a comment. Unless noted, calls come from the whole dose curve; as a rule, active = well fitted curve in the direction sought with a large enough effect; inconclusive = small, poorly fitted or top-dose-only effect, or another doubt; inactive = no such curve, though single readings can be large; an effect the other way counts as inactive or inconclusive. % is set by controls: 0 for no effect and ±100 for the full control effect.

SMILES	RORg inh	Gal4-VP16 FLuc	DT40 TDP1 CPT	ELG1 repair inh	IL1B secr inh	TDP1 cell noCPT
Cc1ccc(-c2ccc(CN3C(CC(C)C)C(=O)N(Cc4cn(Cc5ccco5)nn4)CCS3(=O)=O)cc2)cc1 (stereo unspecified)	x	x	4%	x	-16	u
CC1(C(=O)NCC2CC2)Cc2c(-c3cccc(C(F)(F)F)c3)ccnc2O1 (stereo unspecified)	x	x	5.8µM*	x	0	5.8µM*
O=C1COc2ccc(C(=O)COC(=O)CCSc3ccc(Cl)cc3)cc2N1	-15%	-9%	0%	-3%	48	3%
CCOC(=O)c1ccccc1NC(=O)c1cn(-c2ccc(C)c(C)c2)c(=O)c2ccccc12	u	-10%	21µM*	u	u	u
Cc1ccccc1CN(C)C(=O)COC(=O)CSc1ccc([N+](=O)[O-])cc1	x	x	6%	-2%	7	-9%
CN1CCN(c2nc(-c3ccccc3)ncc2S(C)(=O)=O)CC1	-1%	7%	-6%	5%	-8	-6%
COc1cc2sc(-c3ccc(S(C)(=O)=O)cc3)c(C(=O)NCc3ccc(C)o3)c2cc1OC	x	x	u	18µM*	3	13µM*
Cc1cc(C)nc(-n2nc(C)c(Oc3ccccc3O)c2C)n1	10µM*	u	1%	u	37	-4%
C=C(C1=CCN(S(=O)C(C)(C)C)[C@H]1CCO)c1ccccc1 (stereo partly specified)	x	x	13µM*	x	20	u
COC(=O)c1scc(-c2ccc(C)cc2)c1S(=O)(=O)Nc1cccc(C(F)(F)F)c1	x	x	u	x	x	-22%
CCOC(=O)C1(Cc2ccc(OC)cc2)CCN(C(=O)c2ccoc2C)CC1	10%	-14%	u	-11%	-5	u
COc1ccc(-c2nc(-c3ccccc3)c(NC(C)(C)C)o2)cc1	4%	0%	x	x	x	x
COc1cccc(C(=O)Nc2ccc(C(=O)OCc3cc(=O)n4nc(C5CC5)sc4n3)cc2)c1	x	x	-7%	x	x	-14%
COc1ccc(/C=C2\SC(=O)N(CCC(=O)N3CCCCC3)C2=O)cc1OC	-2%	-13%	-29%	0%	11	u
Cc1ccccc1C(=O)N1CCc2c(cnc(C)c2CNC(=O)CN2CCCCC2)C1	x	x	3%	x	x	-11%
Oc1c(Cl)cc(CN2CCOCC2)c2cccnc12	x	x	0.65µM*	u	95	1µM*
Brc1ccc(-c2csc(-c3c[nH]c4ccccc34)n2)cc1	22%	1%	u	u	16	u
CC1CC(C)CN(C(=O)COC(=O)/C=C/c2cccc([N+](=O)[O-])c2)C1 (stereo unspecified)	x	x	-6%	-8%	-14	-5%
CN(CC(=O)Nc1ccc(N2CCOCC2)cc1)C(=O)c1cc(F)c(F)cc1Cl	x	x	8%	29%	-18	-8%
Cc1ccc(NC(=O)C(NC2CCCc3ccccc32)c2ccccc2)c([N+](=O)[O-])c1 (stereo unspecified)	6%	-9%	u	14%	-2	23µM*
CCc1cccc(NC(=O)CCc2c(C)nc3c(c2C)c(=O)n(C)c(=O)n3C)c1	x	x	23µM*	x	x	u
CCCn1cc(CN2CCC(C(=O)Nc3cccc(-c4cscn4)c3)CC2)c(C)n1	0%	2%	u	1%	-72*	u
CN(CCOc1ccccc1)CC(=O)Nc1ccc(Cl)c(S(=O)(=O)N(C)C)c1	-5%	-24%	8%	u	-51*	u
CC(C)(C)OC(=O)C[C@@H]1C/C=C\C[C@@H](CC(=O)NCCO)C(=O)NC[C@H](c2ccccc2)OC1=O	x	x	u	u	2	u
COc1ccccc1OCCC(=O)N1CCN(c2ccccc2OC)CC1	34%	5%	u	-7%	4	u
